From PubChem BioAssay AID686978 (National Center for Advancing Translational Sciences (NCATS), 2013)
Hit rate of the full screen: of about 420,000 compounds, about 64,000 (15%) were called active. Roughly 27% stayed inconclusive and do not appear here. The call rests on the fitted dose curve; in most records, active means well fitted inhibition curve with a large enough effect; inconclusive means small, poorly fitted or top-dose-only effect; inactive means flat fitted curve, though single readings scatter. The list is a sample of the results. Where a call stands in place of a potency, no number is given.

Assay: qHTS for Inhibitors of human tyrosyl-DNA phosphodiesterase 1 (TDP1): qHTS in cells in absence of CPT; further: nearly all actives have a fitted effect of over 55% in size
Conditions: DT40 Tdp1-/- hTDP1 cells, no CPT, ATP luminescence, 48 h; activity change, negative = growth inhibition: at 46.2 µM (top of the series)
In short: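 Cells were dispensed at 400 per well, compounds added by pin tool, plates incubated ≥48 hr at 37 °C, then CellTiter-Glo added for 30 min at room temperature before luminescence reading. Line: DT40 Tdp1-/- complemented with hTDP1; camptothecin omitted.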
Potency means the concentration at half of the fitted maximal effect.

SMILES | Potency
O=C(N/N=C/c1ccco1)c1csc2c1CCCC2 | 5.8 µM (active)
O=C(Nn1cnc2ccccc2c1=O)c1ccc(F)cc1Cl | inactive
C=C1C=C(C(F)F)n2ncc(C(=O)NCCc3ccccc3OC)c2N1 | 17.8 µM (active)
O=C(NC1CCCCC1)c1cc([N+](=O)[O-])ccc1N1CCOCC1 | inactive
N#Cc1cccc(OC(=O)c2ccc3c(=O)n4c(nc3c2)CCC4)c1 | inactive
COc1ccc(Cl)cc1NC(=O)CN(C)C(=O)CNC(=O)C12CC3CC(CC(C3)C1)C2 | inactive
O=C(Nc1ccc(-n2cccn2)cc1)C1CCN(Cc2ccsc2)CC1 | inactive
Cc1ccc(OCC(=O)Nc2cccc3c2CCCC3)cc1C | inactive
CCN1C(=O)/C(=C\N2CCOCC2)SC1=S | inactive
CCCCc1nc2ccc(F)cc2cc1C | inactive
Cc1cc2nc(-c3ccc(F)cc3)c(Cc3ccsc3)n2c(C)c1Br | 11.6 µM (active)
COc1ccc(OC)c(S(=O)(=O)Nc2c(C)nn(C)c2C)c1 | inactive
CCOC(=O)C(C)n1nc(-c2ccccc2)c2ccccc2c1=O (configuration not stated) | 14.6 µM (active)
CCCCn1nnnc1C(c1cccc(OC)c1OC)N1CCN(C/C=C/c2ccccc2)CC1 (configuration not stated) | 20.6 µM (active)
Cc1ccc(OCc2nnc(NC(=O)OCC(C)C)s2)cc1 | inactive
Cc1ccc(S(=O)(=O)NCCC(=O)Nc2ccc(C)c(Cl)c2)cc1C | inactive
N#Cc1ccc(OCC(=O)Nc2nc(-c3ccccn3)cs2)cc1 | 1.64 µM (active)
CCCc1cc(=O)oc2c(C)c(OCC(=O)Nc3ccccn3)ccc12 | inactive
Cc1ccc(NC(=O)COC(=O)CN2CCSC2=O)cc1F | inactive
Cc1ccc2c(c1)c1ncn(Cc3ccc(F)cc3)c(=O)c1n2C | inactive
O=C(CN1C2=NCCN2c2ccccc21)c1cccs1 | inactive
O=C(Nn1c(-c2ccccc2)nc2ccccc2c1=O)c1ccc([N+](=O)[O-])cc1 | inactive
O=c1c2ccccc2cnn1Cc1n[nH]c(=S)n1-c1ccccc1F | inactive

SMILES | Potency
O=C(Oc1ccc(F)cc1)N1CCOCC1 | inactive
Cc1ccc(NC(=O)C2CCC(C(C)(C)C)CC2)cc1S(=O)(=O)N1CCOCC1 (configuration not stated) | 20.6 µM (active)
CCNC(=S)NNC(=O)C1CCN(Cc2ccccc2)CC1 | inactive
COc1ccc(OCC(=O)Nc2ccc(NC(=O)c3ccco3)c(C)c2)cc1 | inactive
Cc1cc(C)cc(NC(=O)N2CCC(NC(=O)c3ccc(F)cc3)CC2)c1 | inactive
O=C(COc1coc(CN2CCN(c3ccccc3F)CC2)cc1=O)N1CCc2ccccc21 | inactive
CN(C)C(=O)c1ccc(NC(=O)COC(=O)c2cc3c(s2)CCCCC3)cc1 | inactive
CN(C)C(=O)c1cc(Br)ccc1Cl | inactive
COc1ccc(Sc2ccc(NC(=O)c3cccc(Cl)c3)cc2C#N)cc1 | 23.1 µM (active)
CCOC(=O)N1CCN(c2c(NCCCN3CCCC(C)C3)c(=O)c2=O)CC1 (configuration not stated) | inactive
Oc1ccccc1-c1nc(/C=C/c2ccc(F)cc2)no1 | inactive
NC(=O)C1(Nc2ccc(-c3ccccc3)cc2)CCCC1 | inactive
O=C(CN(C(=O)c1csnn1)c1ccc(Br)cc1)NC1CCCC1 | inactive
Cc1cc(-c2ccnc(-n3ncc(C(=O)NC(C)(C)CO)c3C3CC3)n2)c(C)s1 | 23.1 µM (active)
CN(C(=O)CSc1nnc(Nc2ccccc2)s1)C1CCS(=O)(=O)C1 (configuration not stated) | inactive
CCOCCCNC(=O)C(=O)NCCCOCC | inactive
O=C(CSc1ccc(-c2ccccc2)nn1)NCC1CCCO1 (configuration not stated) | inactive
COC(=O)c1ccccc1NC(=O)c1cc(-c2ccccc2O)no1 | inactive
O=C(CCl)N(Cc1cccc([N+](=O)[O-])c1)c1cccc(Cl)c1 | 4.11 µM (active)
CCC1=NN(C(=O)Cc2ccc([N+](=O)[O-])cc2)C(O)(c2ccc(Br)cc2)C1 (configuration not stated) | inactive
CCC(C(=O)OC)n1cnc2c(oc3ccccc32)c1=O (configuration not stated) | inactive
CCCOc1ccc2c3c(c(=O)oc2c1OCCC)CCC3 | 23.1 µM (active)
O=C(O)CCC(=O)Nc1nc2ccc([N+](=O)[O-])cc2s1 | inactive

SMILES | Potency
O=C(COC(=O)C12CC3CC(CC(O)(C3)C1)C2)NC12CC3CC(CC(C3)C1)C2 | inactive
CCCC(=O)Nc1c(O)c2ccccc2[nH]c1=O | inactive
O=C(c1ccccc1)c1ccc(OCC(O)CN2CCCC2)cc1 (configuration not stated) | inactive
CC(C)(C)C(=O)Nc1ccc(C(=O)N/N=C/c2ccccc2OC(=O)c2ccc(Cl)cc2Cl)cc1 | 11.6 µM (active)
Cc1ccc(CNC(=O)c2ccccc2CCc2ccccc2)cc1 | inactive
CCCc1ccc(OCCNC(=O)c2ccco2)cc1 | inactive
COCCCN1C(=O)C(=O)/C(=C(/O)c2ccc(S(=O)(=O)N3CCOCC3)cc2)C1c1ccc(F)cc1 (configuration not stated) | inactive
CCc1cccc(NC(=O)c2cc(-c3ccccc3)n[nH]2)c1 | inactive
Cc1ccc(S(=O)(=O)NCC(=O)N2CCOCCOCCOCCOCC2)cc1 | inactive
CCOc1ccc(NC(=O)N(CC(C)C)CC(C)C)cc1 | inactive
COc1ccc(/C(N)=N/OC(=O)CCCc2ccccc2)cc1 | inactive
C[C@@H]1ON(C)[C@H]2C[C@H]3c4cc(N5CCN(C)CC5)ccc4CCN3C(=O)[C@@H]12 | inactive
CCOC(=O)C(=CNc1cccc(C)n1)C(=O)OCC | inactive
O=C(CCNC(=O)c1ccccc1Cl)NCc1ccco1 | inactive
O=C(CCN1C(=O)c2ccccc2C1=O)C1=NN[C@@H]2C(=O)N(c3ccc(F)cc3)C(=O)[C@H]12 | inactive
O=C(O)C1C2C=CC(O2)C1C(=O)Nc1ccccn1 (configuration not stated) | inactive
CC(=O)Nc1cc(C(=O)O)ccc1S(=O)(=O)c1ccc(Cl)cc1 | inactive
Cc1ccccc1CCN(CC(=O)NC1CCCCC1)C(=O)c1csnn1 | inactive
CCOc1ccc(S(=O)(=O)N(CC(=O)O)c2ccccc2)cc1 | inactive
CCOC(=O)C1CCCN(C(=O)c2cncc(Br)c2)C1 (configuration not stated) | inactive
Cc1cc(C)n(CC(O)CN(c2ccccc2)S(=O)(=O)c2ccc3ccccc3c2)n1 (configuration not stated) | 23.1 µM (active)
